# High-throughput results: PubChem, several laboratories
# ssDAF-12 act = S. stercoralis DAF-12 activation, primary screen; 370,000 compounds, 1% hits; activation, % at 6.8 µM; HEK293 ssDAF-12/GRIP1 lit1-tk-luc reporter, luminescence; % of 3 µM dafachronic acid response;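 active = activation above the mean over all tested compounds plus 3 SD, cut at about 0.9% in these data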;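 also: 0% = DMSO-only wells and 100% = 3 µM delta7-dafachronic acid wells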
# DAX1 inh-1 = inhibits human nuclear receptor DAX1; HEK293 Gal4-DAX1 luciferase reporter, luminescence; P51843; inhibition, % at 6.75 µM; 340,000 compounds, 0.99% hits;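 active = inhibition above the mean over all tested compounds plus 3 SD, cut at about 4.2% in these data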;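 also: 0% = DAX1-transfected cells with DMSO and 100% = empty-vector control cells with DMSO; inhibition shows as a rise in luminescence from relieved DAX1 repression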
# hgDAF-12 ag = agonists of H. glycines DAF-12 nuclear receptor. HEK293 GAL4-hgDAF12 UAS-luciferase reporter, agonist luminescence; normalized to butyrate control. 370,000 compounds, 1.8% hits. activation, % at 6.8 µM;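 active = activation above a cutoff set at the mean of all screened compounds plus 3 SD, cut at about 10% in these data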;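 also: 0% = DMSO wells and 100% = sodium butyrate wells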
# PolyA inh = blocks polyadenylation in yeast reporter cells; S. cerevisiae SKY197-pL101 polyadenylation reporter, beta-gal luminescence; efflux-impaired pdr1/pdr3 knockout yeast; score 100 = 6 SD above DMSO; 300,000 compounds, 0.02% hits; activity score, % at 12 µM;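 active = lowest replicate activity score at least 50, where 100 means six control SD above control mean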;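 also: yeast exposed to compound for 9 h at 30 °C; higher score means more reporter readthrough which indicates perturbed polyadenylation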
# DAX1 inh-2 = inhibitors of DAX1 repression of SF-1 activated StAR promoter. 370,000 compounds, 1.1% hits. inhibition, % at 6.8 µM. HEK293T StAR-luciferase reporter, SF-1/DAX-1 repression relief. AID 652010;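 active = inhibition above the mean over all tested compounds plus 3 SD, cut at about 3.6% in these data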;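 also: 0% = DAX-1 cells with DMSO and 100% = cells lacking DAX-1 with DMSO; higher inhibition means more luminescence from relief of DAX-1 repression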
# hcDAF-12 act = activates DAF-12 receptor from parasite H. contortus; 370,000 compounds, 1.4% hits; activation, % at 6.8 µM; HEK293 hcDAF-12 lit1-tk-luc reporter, luminescence; 0% DMSO, 100% Δ7-dafachronic acid;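 active = activation above the mean of all tested compounds plus 3 SD, cut at about 5.5% in these data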;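 also: 100% = response to 3 µM Δ7-dafachronic acid high control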
# DAX1 inh confirm = NR0B1 (human) inhibition, confirmation | shares compounds with DAX1 inh-2 | HEK293T StAR-promoter luciferase reporter, SF-1/DAX-1 repression | inhibition, % at 6.8 µM | 2,400 compounds, 87% hits | AID 652134;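 active = inhibition above the average of every tested compound plus 3 SD, cut at about 3.8% in these data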;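 also: 0% = DAX-1 cells with DMSO and 100% = no DAX-1 control cells with DMSO; active compounds raise luminescence by relieving repression of the StAR reporter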
# SF1 AF2mut Luc = counter-screen for DAX1 inhibitors: nonselective inhibitors with SF-1 AF2 mutant | HEK293 StAR-luciferase, luminescence | AID 652136 | 2,400 compounds, 78% hits | shares compounds with DAX1 inh-2 | inhibition, % at 6.8 µM;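 active = inhibition above the mean of all tested compounds plus 3 SD, cut at about 3% in these data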;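 also: 0% = DAX-1 transfected cells with DMSO and 100% = cells without DAX-1 with DMSO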
# LXR ag = LXR-beta agonism as hcDAF-12 counter-screen; activation, % at 6.8 µM; HEK293 Gal4-LXR tk-luc reporter, luminescence, 24 h; normalized: DMSO 0%, positive control 100%; 3,400 tested, under 10 active; shares compounds with hcDAF-12 act;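 active = mean percent activation of the reporter above a cutoff set as the average over tested compounds plus their standard deviation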
# Target sequence (P55055 whole entry, looked up, the tested form may be a part): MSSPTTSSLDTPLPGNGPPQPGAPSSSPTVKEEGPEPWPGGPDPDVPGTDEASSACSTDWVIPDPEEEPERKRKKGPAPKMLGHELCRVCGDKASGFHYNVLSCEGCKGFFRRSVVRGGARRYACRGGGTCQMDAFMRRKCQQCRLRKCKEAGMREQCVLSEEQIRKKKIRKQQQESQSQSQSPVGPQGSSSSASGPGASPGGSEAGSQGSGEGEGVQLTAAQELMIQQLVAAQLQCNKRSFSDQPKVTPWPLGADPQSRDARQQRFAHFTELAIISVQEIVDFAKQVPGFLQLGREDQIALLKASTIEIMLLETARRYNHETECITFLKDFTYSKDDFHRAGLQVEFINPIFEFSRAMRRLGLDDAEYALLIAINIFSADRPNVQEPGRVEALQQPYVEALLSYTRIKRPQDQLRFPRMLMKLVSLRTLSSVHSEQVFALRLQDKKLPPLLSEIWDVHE
# hcDAF12 conf = confirmation of H. contortus DAF-12 agonists; shares compounds with hcDAF-12 act; HEK293 hcDAF-12 lit1-tk-luc reporter, luminescence; % of Δ7-dafachronic acid response; activation, % at 6.8 µM; 3,400 compounds, 61% hits; AID 743032;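 active = mean activation across triplicate tests above the threshold derived from the earlier primary screen, cut at about 5.5% in these data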;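 also: 0% = DMSO only wells and 100% = 3 µM Δ7-dafachronic acid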
# hgDAF12 conf = confirmation of H. glycines DAF-12 agonists | shares compounds with hgDAF-12 ag | HEK293 GAL4-hgDAF12 luciferase reporter, agonist mode; percent of butyrate response | activation, % at 6.8 µM | 3,300 compounds, 80% hits;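 active = mean activation over triplicate wells above the hit cutoff derived from the earlier primary screen, cut at about 11% in these data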;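 also: 0% = DMSO low control and 100% = 2 mM sodium butyrate high control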
# LXRb DAF12 ctr = LXR-beta agonism as DAF-12 counter-screen. shares compounds with hgDAF-12 ag. HEK293 Gal4-LXR luciferase reporter, 24 h. activation, % at 6.8 µM. 3,300 tested, under 10 active. AID 743051;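 active = mean activation of the triplicate above a set limit carried over from the primary screen, none filed active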
# * = called active by the depositor; nt = no result given. An excerpt weighted towards active compounds, which were near 4.1% of everything screened.
SMILES,ssDAF-12 act,DAX1 inh-1,hgDAF-12 ag,PolyA inh,DAX1 inh-2,hcDAF-12 act,DAX1 inh confirm,SF1 AF2mut Luc,LXR ag,hcDAF12 conf,hgDAF12 conf,LXRb DAF12 ctr
CCOC(=O)c1cnc(SCc2ccccc2)nc1N,-1,3,16*,-15,5.4*,4,10*,6.6*,nt,nt,16*,1
O=S1(=O)c2ccc(Br)cc2OC[C@H](Cc2ccccc2)N1Cc1cn(Cc2ccc(Cl)cc2)nn1,-1,nt,3,nt,-1,1,nt,nt,nt,nt,nt,nt
O=[N+]([O-])c1cc(Cl)ccc1-c1nc(-c2ccccc2)no1,4.0*,4.5*,25*,12,4.7*,11*,14*,7.7*,2,9.9*,18*,1
COCCNc1nc(-c2cc3ccccc3o2)cs1,0,1,16*,9,6.7*,8.7*,9.9*,7.2*,2,7.5*,18*,1
Cc1ccsc1C(=O)Nc1ccc2c(c1)OCCO2,-1,-1,21*,5,4.6*,5,14*,7.7*,nt,nt,15*,1
O=C(N/N=C1\CCc2ccccc21)c1ccc(O)cc1,0,2,4,7,2,5,nt,nt,nt,nt,nt,nt
O=C(Cn1nnc(-c2cccs2)n1)Nc1ccccc1C(F)(F)F,-1,0,-1,11,0,0,nt,nt,nt,nt,nt,nt
O=c1c2ccccc2oc2ccccc12,-1,nt,2,nt,1,-1,nt,nt,nt,nt,nt,nt
CC1(C)CC(=O)C=C(c2ccccc2F)C1=O,-1,nt,0,nt,1,0,nt,nt,nt,nt,nt,nt
Cc1nc2c(ccc3nc(NC(=O)Cc4cccc5ccccc45)sc32)s1,-1,3,2,10,1,-2,nt,nt,nt,nt,nt,nt
CC1=CC(c2ccc(Cl)cc2)n2nc(NC(=O)c3ccccc3)nc2N1 (centres undefined),-1,0,-1,13,0,0,nt,nt,nt,nt,nt,nt
Cc1ccc(-c2cc(C(=O)NN=Cc3sccc3C)[nH]n2)cc1C,-2,nt,0,nt,0,4,nt,nt,nt,nt,nt,nt
O=C(NCc1ccc(Cl)cc1)c1ccc(OCC2CCCO2)cc1 (centres undefined),0,1,3,-7,0,-1,nt,nt,nt,nt,nt,nt
CN(C)C(=O)C[C@H]1C[C@@H]2c3cc(NC(=O)NC4CCCC4)ccc3O[C@@H]2[C@@H](CO)O1,0,nt,0,nt,0,-1,nt,nt,nt,nt,nt,nt
CC(C)c1cc(C(=O)Nc2cccc(Cl)c2)no1,1,1,19*,-2,4.6*,7.8*,16*,9.3*,2,5.8*,19*,1
COc1cccc(-c2cc(C(=O)N3CCCCCC3)no2)c1,1,2,18*,-6,9.6*,8.1*,17*,7.3*,2,6.7*,18*,1
O=C(/C=C/c1cccc(F)c1)N1CCc2ccccc21,2.2*,3,24*,-3,5.6*,14*,15*,8.4*,2,13*,22*,1
